In the library only some 1.5% were active in any assay of this set; here they are far more common.
CASP6 VEID inh – caspase-6 (human) enzyme inhibition; 350,000 tested, 0.53% active; inhibition, % at 12.5 µM; purified caspase-6, Z-VEID-R110 cleavage fluorescence; P55212;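 active = mean inhibition across replicates at least about 35%, with every replicate also reaching that limit, limit read from the data; inconclusive = only one of the two criteria met; inactive = neither criterion met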;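 also: 0% = median of neutral control wells and 100% = no fluorescence left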
miR122 inh – miR-122 inhibition in Huh7 cells; Huh7 miR-122 Renilla luciferase sensor, 48 h; neutral wells = 0, positive control = 100; activation (reporter increase), % at 12.5 µM; 340,000 tested, 0.3% active;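 active = mean replicate activation score at least 90 and every replicate individually at or above 90; inconclusive = only one of the two criteria met; inactive = neither criterion met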;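 also: higher luciferase means less miR-122 activity so hits act as miR-122 inhibitors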
AF4-AF9 inh – blocks AF4 peptide binding to human AF9; P42568; AlphaScreen, biotin-AF4 peptide binding to FLAG-AF9; inhibition, % at 10 µM; 350,000 tested, 0.47% active; AID 651704;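 active = every replicate reaching a set inhibition limit, whatever the replicate mean, cut at about 25% in these data; inconclusive = mean inhibition reaches that limit but some replicates miss it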;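 also: 0% = plate neutral control median and 100% = total signal loss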
Target sequence (P42568 whole entry, looked up): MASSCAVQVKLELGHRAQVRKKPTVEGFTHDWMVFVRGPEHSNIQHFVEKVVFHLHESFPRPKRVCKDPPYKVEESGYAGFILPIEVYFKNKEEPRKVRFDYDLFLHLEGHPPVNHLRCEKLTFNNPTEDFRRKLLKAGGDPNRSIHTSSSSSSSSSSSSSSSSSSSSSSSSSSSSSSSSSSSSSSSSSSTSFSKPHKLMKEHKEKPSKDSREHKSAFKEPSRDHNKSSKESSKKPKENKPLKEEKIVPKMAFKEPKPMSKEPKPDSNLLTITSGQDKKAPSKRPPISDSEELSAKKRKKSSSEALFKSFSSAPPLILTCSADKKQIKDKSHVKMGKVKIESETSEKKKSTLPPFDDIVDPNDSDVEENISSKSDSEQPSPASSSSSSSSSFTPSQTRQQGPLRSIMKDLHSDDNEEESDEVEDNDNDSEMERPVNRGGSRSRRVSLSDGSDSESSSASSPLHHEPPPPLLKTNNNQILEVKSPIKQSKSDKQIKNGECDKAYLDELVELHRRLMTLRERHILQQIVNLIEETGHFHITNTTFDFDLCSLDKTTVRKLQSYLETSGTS
NSD2 inh – blocks human histone methyltransferase NSD2; 310,000 tested, 0.54% active; inhibition, % at 12.5 µM; O96028; NSD2 peptide methylation, AlphaScreen, 120 min; AID 743445; in the data active = inhibition above about 50%
RAD52 anneal inh – inhibitors of human RAD52 DNA annealing; recombinant RAD52 DNA annealing, FRET fluorescence; 360,000 tested, 0.46% active; inhibition, % at 18.7 µM; P43351;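 active = every replicate showing at least 50% inhibition; inconclusive = mean inhibition at least 50% but not in every replicate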
AlphaScreen intf – counter-screen: AlphaScreen signal interference; signal luminescence; AC50, µM (titrated, usually from 12 µM), inactives show at the top dose activity change, negative = inhibition; AID 720494; shares compounds with AF4-AF9 inh; 530 tested, 45% active; cut-off not given, nearly all actives have AC50 up to about 14 µM
* hit, by the source's call; [ ] = dose if it differs, or a comment.

Results for O=C(C[C@H]1CC[C@@H]2[C@H](COC[C@@H](O)CN2Cc2ccccc2)O1)NCc1ccccc1Cl ?
CASP6 VEID inh: -3; miR122 inh: 1[16.7 µM]; AF4-AF9 inh: -1; RAD52 anneal inh: 17

What do the screens show for `C[C@@H]1CN([C@H](C)CO)C(=O)Cc2cc(N(C)C)ccc2O[C@H]1CN(C)Cc1ccc(Oc2ccccc2)cc1`?
CASP6 VEID inh: 0; miR122 inh: 6[16.7 µM]; AF4-AF9 inh: 43*; RAD52 anneal inh: 35; AlphaScreen intf: -40%

Results for Cn1c(CNc2nc3ccccc3n2C)nc2ccccc21 ?
miR122 inh: 6; NSD2 inh: 1

Results for Cc1ccc(-c2ccc3c(c2)O[C@@H](CN(C)Cc2ccc(F)cc2)[C@@H](C)CN([C@@H](C)CO)S3(=O)=O)cc1 ?
CASP6 VEID inh: -2; miR122 inh: -4[16.7 µM]; AF4-AF9 inh: 6; RAD52 anneal inh: -12

How did C[C@@H]1CN([C@@H](C)CO)C(=O)c2cc(N(C)C)ccc2O[C@H]1CN(C)S(C)(=O)=O do in these assays?
CASP6 VEID inh: -1; miR122 inh: -2[16.7 µM]; AF4-AF9 inh: -4; RAD52 anneal inh: -13

What do the screens show for `CN(C)c1ccc(NC(=S)NC23CC4CC(CC(C4)C2)C3)cc1`?
CASP6 VEID inh: 10; miR122 inh: 6; AF4-AF9 inh: 44*; NSD2 inh: 8; RAD52 anneal inh: -14; AlphaScreen intf: -29%

Results for COc1ccccc1S(=O)(=O)N1C[C@H](O)COC[C@@H]2O[C@H](CC(=O)O)CC[C@H]21 ?
CASP6 VEID inh: -1; miR122 inh: -1[16.7 µM]; AF4-AF9 inh: -9; RAD52 anneal inh: 13

How did Cc1cc(C(=O)O)ccc1-c1ccc(/C=C2\SC(=O)N(CC(=O)Nc3ccc4c(c3)OCO4)C2=O)o1 do in these assays?
CASP6 VEID inh: 3; miR122 inh: -1; AF4-AF9 inh: -1; NSD2 inh: 5; RAD52 anneal inh: -259

Results for Oc1ccccc1/C=N/N1CCN(c2ccccn2)CC1 ?
CASP6 VEID inh: 0; miR122 inh: -2; AF4-AF9 inh: 3; NSD2 inh: 1; RAD52 anneal inh: -5

What do the screens show for `COc1cc(N(C(C)=O)c2ccc(O)cc2)c2ncccc2c1`?
CASP6 VEID inh: 4; miR122 inh: -10; AF4-AF9 inh: 3; NSD2 inh: -4; RAD52 anneal inh: -2

How did CC1CCN(C(=O)CCNS(=O)(=O)c2ccc(Br)cc2)CC1 do in these assays?
CASP6 VEID inh: 1; miR122 inh: 9; AF4-AF9 inh: -2; NSD2 inh: 1; RAD52 anneal inh: 2

What do the screens show for `CC(C)C(=O)NC(c1ccco1)c1ccc2cccnc2c1O` (configuration not stated)?
miR122 inh: -34; NSD2 inh: 2

What do the screens show for `CCn1c(C)c(C(C)=O)c(N2CCN(c3ccc(OC)cc3)CC2)nc1=S`?
CASP6 VEID inh: 22; AF4-AF9 inh: 32*; RAD52 anneal inh: 36; AlphaScreen intf: -24%

How did Nc1[nH]n(-c2ccccc2)c(=O)c1N=Nc1ccc2c(c1)OCCO2 do in these assays?
CASP6 VEID inh: 1; miR122 inh: -11; AF4-AF9 inh: 39*; NSD2 inh: 21; RAD52 anneal inh: -5; AlphaScreen intf: -22%

Results for CNC(=O)C[C@H]1CC[C@H]2[C@@H](COC[C@H](O)CN2C(=O)c2ccc3c(c2)OCO3)O1 ?
CASP6 VEID inh: -4; miR122 inh: 1[16.7 µM]; AF4-AF9 inh: -5; RAD52 anneal inh: -55

Results for Cn1c(O)c(N=NC(=O)C2COc3ccccc3O2)c2ccccc21 (configuration not stated) ?
CASP6 VEID inh: 3; miR122 inh: 6; AF4-AF9 inh: -92; NSD2 inh: 7; RAD52 anneal inh: -10

What do the screens show for `CCc1cccc(NC(=O)CCCCCC2NC(=O)NC2C)c1` (configuration not stated)?
CASP6 VEID inh: -3; AF4-AF9 inh: 95*; RAD52 anneal inh: -9; AlphaScreen intf: 0.29µM*

How did NCCCC[C@H]1CN=C(N)N1CCc1cccc2ccccc12 do in these assays?
CASP6 VEID inh: -23; miR122 inh: 0; AF4-AF9 inh: 4; RAD52 anneal inh: 28

How did Cc1ccccc1S(=O)(=O)N1CCCCN2[C@H](C1)[C@H](c1ccc(-c3cccc(F)c3)cc1)[C@@H]2CO do in these assays?
CASP6 VEID inh: -1; miR122 inh: 4[16.7 µM]; AF4-AF9 inh: -3; RAD52 anneal inh: -20

Results for CCc1ccc(-c2nc(CSCC(=O)N3CCN(c4ncccn4)CC3)c(C)o2)cc1 ?
CASP6 VEID inh: -1; miR122 inh: 2; AF4-AF9 inh: -10; RAD52 anneal inh: -1; AlphaScreen intf: 0%

Results for CCOC(=O)C1CCCN(C2=C(NS(=O)(=O)c3ccc(Br)cc3)C(=O)c3ccccc3C2=O)C1 (configuration not stated) ?
AF4-AF9 inh: 52*; NSD2 inh: 46; RAD52 anneal inh: 7; AlphaScreen intf: -20%

Results for Cc1cccc(Nc2cc(C)c3c(O)cccc3n2)c1C ?
CASP6 VEID inh: 6; miR122 inh: -9; AF4-AF9 inh: 28*; RAD52 anneal inh: -72; AlphaScreen intf: -30%

How did COc1ccc(S(=O)(=O)N(C)C[C@@H]2OCCCC[C@@H](C)Oc3ccc(NS(=O)(=O)c4cccs4)cc3C(=O)N([C@H](C)CO)C[C@H]2C)cc1 do in these assays?
CASP6 VEID inh: 3; miR122 inh: -11[16.7 µM]; AF4-AF9 inh: 6; RAD52 anneal inh: -57

Results for O=C(N[C@@H]1CC[C@@H](CCNS(=O)(=O)c2cccc(Cl)c2)O[C@H]1CO)c1ccncc1 ?
CASP6 VEID inh: -1; miR122 inh: 13[16.7 µM]; AF4-AF9 inh: 0; RAD52 anneal inh: -2

How did Cc1noc(C)c1S(=O)(=O)Nc1ccc2c(c1)C(=O)N([C@@H](C)CO)C[C@H](C)[C@H](CN(C)C(=O)Nc1ccc3c(c1)OCO3)OCCCC[C@H](C)O2 do in these assays?
CASP6 VEID inh: 2; miR122 inh: -3[16.7 µM]; AF4-AF9 inh: 3; RAD52 anneal inh: 13

Results for NC1=NC[C@H](Cc2ccc(O)cc2)N1CCc1cccc2ccccc12 ?
CASP6 VEID inh: 30; AF4-AF9 inh: 32*; RAD52 anneal inh: 5; AlphaScreen intf: -29%

What do the screens show for `CC(=NNC(=S)N1CCN(C2CCCCCC2)CC1)c1ccccn1`?
CASP6 VEID inh: -25; miR122 inh: 4; AF4-AF9 inh: 46*; NSD2 inh: -2; RAD52 anneal inh: -16; AlphaScreen intf: 1.2µM*

Results for N#Cc1nc(-c2cccs2)oc1N1CCN(Cc2ccccc2)CC1 ?
CASP6 VEID inh: -1; miR122 inh: -8; AF4-AF9 inh: 31*; RAD52 anneal inh: -10; AlphaScreen intf: -27%

Results for O=C(NCCCN1CCCC1=O)C1CCN(S(=O)(=O)c2cccc(C(F)(F)F)c2)CC1 ?
CASP6 VEID inh: -267; AF4-AF9 inh: 27*; NSD2 inh: 1; RAD52 anneal inh: 4; AlphaScreen intf: -11%

How did COc1cccc(-c2ccc3c(c2)[C@H]2[C@H](CCN2C(=O)c2ccc(F)cc2)[C@@H](CO)N3C)c1 do in these assays?
miR122 inh: 1[16.7 µM]

What do the screens show for `O=C(Nc1c(-c2ccccc2)[nH][nH]c1=O)c1ccc2c(c1)OCO2`?
CASP6 VEID inh: 4; AF4-AF9 inh: -1; RAD52 anneal inh: -3

Source: PubChem BioAssay
